The whole screen tested about 5,500 compounds, of which about 2,000 (36%) were called active. Not shown: some 18% with an inconclusive outcome. No stated cut-off is given here; in the data, active means normalized growth mostly below about 0.91 (no sharp cut-off); inconclusive means no clear call, values can overlap the other calls; inactive means mostly above about 0.92. The list shows a part of the results.
Experiment: chemical genetic growth profiling, strain panel (AID 1159580);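 further: tested at 20 µM; growth read once vehicle control cultures reached saturation at 30 °C; 1 = growth at the plate median or of vehicle wells; lower values mean less growth of the strain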
Conditions: S. cerevisiae deletion strains, growth OD

Measured: normalized growth

COc1ccc2c(c1)OCc1c-2oc2cc(OC)ccc12
active: locus YKL160W, strain elf1, active compounds read low 0.748 | locus YKR001C, strain vps1, active compounds read low 0.777 | locus YLL001W, strain dnm1, active compounds read low 0.871 | locus YLR027C, strain aat2, active compounds read low 0.8 | locus YLR039C, strain RIC1, active compounds read low 0.446 | locus YLR221C, strain rsa3, active compounds read low 0.762 | locus YLR258W, strain gsy2, active compounds read low 0.895 | locus YLR262C, strain YPT6 (second series), active compounds read low 0.387 | locus YLR262C, strain YPT6, active compounds read low 0.505 | locus YLR320W, strain mms22, active compounds read low 0.625 | locus YLR342W, strain FKS1, active compounds read low 0.73 | locus YML120C, strain ndi1, active compounds read low 0.842 | locus YMR058W, strain fet3, active compounds read low 0.699 | locus YMR125W, strain sto1, active compounds read low 0.877 | locus YMR205C, strain PFK2, active compounds read low 0.694 | locus YMR231W, strain pep5, active compounds read low 0.912 | locus YNL071W, strain lat1, active compounds read low 0.502 | locus YNL307C, strain MCK1, active compounds read low 0.858 | locus YNL322C, strain KRE1, active compounds read low 0.874 | locus YOR070C, strain gyp1, active compounds read low 0.836 | locus YOR083W, strain WHI5, active compounds read low 0.812 | locus YOR106W, strain vam3, active compounds read low 0.822 | locus YOR184W, strain ser1, active compounds read low 0.821 | locus YOR265W, strain rbl2, active compounds read low 0.928 | locus YOR270C, strain vph1, active compounds read low 0.476 | locus YOR290C, strain snf2, active compounds read low 0.834 | locus YPL051W, strain arl3, active compounds read low 0.677 | locus YPL078C, strain atp4, active compounds read low 0.764 | locus YPL240C, strain hsp82, active compounds read low 0.915
inactive: locus YJR075W, strain HOC1, active compounds read low 0.898 | locus YKL009W, strain mrt4, active compounds read low 1.02 | locus YKL068W, active compounds read low 1.01 | locus YKL085W, strain MDH1 (second series), active compounds read low 0.984 | locus YKL085W, strain MDH1, active compounds read low 0.984 | locus YKL190W, strain CNB1, active compounds read low 1 | locus YKR026C, strain gcn3, active compounds read low 0.988 | locus YKR091W, strain srl3, active compounds read low 0.987 | locus YLL041C, strain sdh2, active compounds read low 0.972 | locus YLR058C, strain SHM2, active compounds read low 0.936 | locus YLR102C, strain apc9, active compounds read low 1.01 | locus YLR113W, strain HOG1, active compounds read low 0.928 | locus YLR268W, strain sec22, active compounds read low 0.966 | locus YLR330W, strain CHS5, active compounds read low 0.929 | locus YLR342W, strain FKS1 (second series), active compounds read low 0.796 | locus YLR357W, strain rsc2, active compounds read low 0.909 | locus YLR370C, strain arc18, active compounds read low 0.94 | locus YLR371W, strain rom2, active compounds read low 1.01 | locus YLR384C, strain iki3, active compounds read low 1.01 | locus YLR418C, strain cdc73, active compounds read low 0.901 | locus YML016C, strain PPZ1, active compounds read low 0.978 | locus YML032C, strain rad52, active compounds read low 0.959 | locus YML124C, strain tub3, active compounds read low 1.01 | locus YMR078C, strain ctf18, active compounds read low 1.01 | locus YMR129W, active compounds read low 0.985 | locus YMR223W, strain ubp8, active compounds read low 1.01 | locus YMR263W, strain SAP30, active compounds read low 0.954 | locus YMR307W, strain GAS1, active compounds read low 1 | locus YNL067W, strain RPL9B, active compounds read low 0.92 | locus YNL153C, strain GIM3, active compounds read low 0.968 | locus YNL183C, strain NPR1, active compounds read low 0.888 | locus YNL209W, strain ssb2, active compounds read low 0.965 | locus YNL233W, strain BNI4, active compounds read low 0.9 | locus YNL248C, strain rpa49, active compounds read low 0.894 | locus YNL250W, strain rad50, active compounds read low 1.03 | locus YNL271C, strain bni1, active compounds read low 1.01 | locus YNL298W, strain CLA4, active compounds read low 1.03 | locus YNL322C, strain KRE1 (second series), active compounds read low 0.955 | locus YNR049C, strain mso1, active compounds read low 1 | locus YNR052C, strain pop2, active compounds read low 1.02 | locus YOL012C, strain htz1 0.977 | locus YOL147C, strain pex11, active compounds read low 1.01 | locus YOR001W, strain rrp6, active compounds read low 0.896 | locus YOR061W, strain CKA2, active compounds read low 1 | locus YOR069W, strain VPS5, active compounds read low 0.956 | locus YOR080W, strain dia2, active compounds read low 1 | locus YOR136W, strain idh2, active compounds read low 1 | locus YOR144C, strain elg1, active compounds read low 0.991 | locus YOR231W, strain MKK1, active compounds read low 0.938 | locus YOR316C, strain cot1, active compounds read low 1.02 | locus YPL106C, strain sse1, active compounds read low 0.969 | locus YPL256C, strain CLN2, active compounds read low 0.95 | locus YPR119W, strain clb2, active compounds read low 0.998 | locus YPR141C, strain kar3, active compounds read low 1.03 | locus YPR163C, strain tif3, active compounds read low 1 | locus YPR167C, strain met16, active compounds read low 0.992 | strain wtn01, active compounds read low 0.983

— PubChem BioAssay AID1159580 (chemical genetic matrix, 2015)
